Test results taken from paper PMC5540273 (PLoS ONE, 2017).

test system: EPHA5; conditions: concentration: 1 μM, replicates: in singlicate; n = 1
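Note: KINOMEscan kinase panel screen.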

| SMILES | %Inh [%] |
| --- | --- |
| CC(=O)N1CCN(c2ccc(Nc3nccc(-c4sc(C(C)C)nc4-c4cccc(NS(=O)(=O)c5cccc(Cl)c5)c4)n3)cn2)CC1 [GSK1660437] | 99.6 |
| CN(C)S(=O)(=O)c1cc(-c2ccc3nccc(-c4cccc(S(N)(=O)=O)c4)c3c2)cnc1N [GSK1669921] | 0 |
| O=C(NC1CCN(c2ccnc(Nc3ccc(F)cc3)n2)C1)c1cc2ccccc2s1 (stereo not shown) [GSK1379716] | 2 |
| Cn1cc(-c2ccc3c(c2)CCN3C(=O)Cc2cccc(Cl)c2)c2c(N)ncnc21 [GSK2606590] | 0 |
| FC(F)(F)c1ccc(/C=C/c2cncnc2Nc2ccc3[nH]c(Cc4ccccc4)nc3c2)cc1 [GW709199] | 0 |
| Cl.c1ccc(-c2ccc3c(Nc4ccc5[nH]ccc5c4)ccnc3c2)nc1 [GW440138] | 0 |
| c1ccc(-c2n[nH]cc2Nc2ccnc3ccccc23)nc1 [GW694077] | 0 |
| CC(C)c1nc(-c2cccc(NS(=O)(=O)c3c(F)cccc3F)c2F)c(-c2ccnc(Nc3ccc(N4CCOCC4)nc3)n2)s1 [GSK2008607] | 0 |
| COc1cc(Nc2nccc(N3CCC(NC(=O)c4cc5ccccc5s4)C3)n2)cc(OC)c1OC (stereo not shown) [GSK1379760] | 0 |
| COc1cc(Nc2ncc3c(C)nc(-c4cc5ccccc5[nH]4)n3n2)cc(OC)c1OC [GW869516] | 16 |
| Cn1cc(-c2[nH]c3cc(NC(=O)[C@H](N)C4CCCCC4)cc4c3c2C=NNC4=O)cn1 | 12 |
| COC(=O)Nc1nc2ccc(Oc3ccc(NC(=O)Nc4cc(C(F)(F)F)ccc4F)cc3)cc2n1C.Cl [GW692089] | 0 |
| CCS(=O)(=O)c1ccc(OC)c(Nc2nccc(-c3c(-c4cccc(NC(=O)c5c(F)cccc5F)c4)nn4ncccc34)n2)c1 [GSK326180] | 0 |
| CCn1c(-c2nonc2N)nc2c(C#CC(C)(C)O)nc(OC[C@H](N)c3ccccc3)cc21 [GSK943949] | 0 |
| CC(=O)Nc1nc2cnc(Nc3cc(NC(=O)c4cccc(C5(C#N)CC5)c4Cl)ccc3C)nc2s1 | 3 |
| COc1ccc(CNC(=O)NC2CCN(c3ccnc(Nc4ccc(F)cc4)n3)CC2)cc1 [GSK1379788] | 0 |
| O=C(O)C(F)(F)F.O=C(O)C(F)(F)F.O=c1[nH]ccc2nc(N[C@@H]3CCCNC3)nc(Nc3ccc(S(=O)(=O)N4CCOCC4)cc3)c12 [GSK2177277] | 32 |
| Cc1occc1-c1ncc(OC[C@@H](N)Cc2c[nH]c3ccccc23)cc1-c1ccc2[nH]nc(C)c2c1.O=C(O)C(F)(F)F [GSK682037] | 0 |
| CSc1cccc2c(-c3ccncn3)c(-c3ccc(F)cc3)nn12 [GW514786] | 0 |

| SMILES | %Inh [%] |
| --- | --- |
| CN1CCN(Cc2cccc(-c3ccc4c(Nc5ccc(Oc6ccccc6)cc5)ccnc4c3)c2)CC1 [GW578342] | 0 |
| COc1cccc(NC(=O)NC2CCN(c3ccnc(Nc4cc(OC)c(OC)c(OC)c4)n3)C2)c1 (stereo not shown) [GSK1379763] | 0 |
| CN1CCN(CCCNc2nccc(-c3c(-c4ccc(F)cc4)nn4cc(C(F)(F)F)ccc34)n2)CC1 [GW621581] | 0 |
| COc1cc(Nc2nccc(N3CCC(NC(=O)Nc4cccc(C(C)=O)c4)C3)n2)cc(OC)c1OC (stereo not shown) [GSK1379753] | 0 |
| Cn1cc(-c2ccc3c(c2)CCN3C(=O)Cc2cccc(F)c2)c2c(N)ncnc21 [GSK2603358] | 0 |
| Clc1ccc(-c2nn3ncccc3c2-c2ccnc(Nc3ccc4c(c3)OCCO4)n2)cc1 [GW829116] | 19 |
| Cl.Cl.NCC(NC(=O)c1cc(-c2ccccc2)c(-c2ccnc3[nH]ccc23)s1)c1ccccc1 (stereo not shown) [GSK1321561] | 6 |
| c1ccc(Oc2ccc(Nc3ccnc4cc(-c5ccc(CNCCN6CCOCC6)o5)ccc34)cc2)nc1 [GW567145] | 0 |
| CC(C)(C)c1ccc2nccc(Nc3cccc(O)c3)c2c1 [GW856795] | 37 |
| COc1ccc(-c2coc3ccc(-c4nnc(SCc5ccc(OC)c(C(F)(F)F)c5)o4)cc23)cc1 | 18 |
| COc1cccc(C2=C(Nc3ccc(Cl)c(C(=O)O)c3)C(=O)NC2=O)c1 [SB-390769] | 0 |
| O=C(Nc1n[nH]c2nc(-c3ccc(O)cc3)ccc12)C1CC1 [SB-710363] | 0 |
| CNC(=O)c1ccccc1Nc1nc(Nc2ccc(N3CCOCC3)cc2)ncc1Cl.Cl [GSK1576028] | 0 |
| COc1ccc(Nc2nccc(NCCNC(=O)c3cc4ccccc4s3)n2)cc1 [GSK1379896] | 0 |
| COc1cc(Nc2nccc(-c3c(-c4cccc(NC(=O)c5c(F)cccc5F)c4)nn4ccccc34)n2)cc(OC)c1OC [GSK323521] | 21 |
| Cc1ccc(C(=O)N2CC[C@@H](O)C2)cc1-n1c(C)cc(OCc2ccc(F)cc2F)c(Br)c1=O | 0 |
| Cc1ccc(S(=O)(=O)Nc2ccc(Nc3nccc(Nc4cccc5[nH]ncc45)n3)cc2)cc1 [GSK581271] | 0 |
| COc1cc2c(cc1OCCN1CCNCC1)ncc1c3ccc(C#N)cc3[nH]c21 | 2 |
